Results on ten compounds are retold here after PubChem BioAssay AID652181 (The Scripps Research Institute Molecular Screening Center, 2013).

SMILES strings stand for the structures.

The subject of this experiment is Hsp90 CT. In words: HSP90 domain binders, late-stage follow-up, orthogonal assay for selective HSP90 inhibitor project, biophysical, surface plasmon resonance (AID 652181). The conditions noted are these: Surface plasmon resonance binding to HSP90 domains, at 200 µM, stronger effect = higher value. (SPR reads the build-up and loss of mass on a sensor chip optically.)
`CCc1ccc(OCc2ccc(C(=O)OC)o2)cc1` gave a binding of 6.78. With `COc1cc(/C=N/Nc2ccc(Cl)c(C(=O)O)c2)ccc1OC(=O)c1ccc(F)cc1` the figure was -4.19. With `CCOC(=O)C1=C(c2ccc(OC)cc2)C(=O)c2ccccc2C1=O` the figure was 11.2; with `Cc1c(-c2nc(-c3ccc(C(F)(F)F)cc3)no2)n(C)oc1=O`, 7.47; with `CCOC(=O)c1csc(NC(=O)c2cc3ccccc3o2)n1`, 6.43. With `Cc1cc(NO)nc(-c2ccc(Br)cc2)n1` the figure was 0.77. Consider `CC(=O)Nc1ccccc1OCC(=O)c1cc(C)n(Cc2cccs2)c1C`, for which the binding stood at 10.6.

`Cc1c(-c2nc(-c3ccc(C(C)(C)C)cc3)no2)n(C)oc1=O` returned a binding of 4.46. `COc1ccccc1NC(=O)c1coc(=O)c(Br)c1` had a binding of 11.7. Turning to `COC(=O)c1ccccc1OCCCOc1ccc(C)cc1OC`, the binding was 10.2.
